Bioassay records (PubChem)
Six1-Eya2 inh: inhibitors of human Six1/Eya2 interaction. Q15475+O00167. AlphaScreen GST-Six1/His-Eya2 binding, biochemical; hits give low values. activity change, % (concentration not given with the values). 360,000 tested, 0.56% active. AID 651725; also: % is scaled to controls: 0 for no effect and ±100 for the full control effect
Target sequence (O00167 whole entry, looked up): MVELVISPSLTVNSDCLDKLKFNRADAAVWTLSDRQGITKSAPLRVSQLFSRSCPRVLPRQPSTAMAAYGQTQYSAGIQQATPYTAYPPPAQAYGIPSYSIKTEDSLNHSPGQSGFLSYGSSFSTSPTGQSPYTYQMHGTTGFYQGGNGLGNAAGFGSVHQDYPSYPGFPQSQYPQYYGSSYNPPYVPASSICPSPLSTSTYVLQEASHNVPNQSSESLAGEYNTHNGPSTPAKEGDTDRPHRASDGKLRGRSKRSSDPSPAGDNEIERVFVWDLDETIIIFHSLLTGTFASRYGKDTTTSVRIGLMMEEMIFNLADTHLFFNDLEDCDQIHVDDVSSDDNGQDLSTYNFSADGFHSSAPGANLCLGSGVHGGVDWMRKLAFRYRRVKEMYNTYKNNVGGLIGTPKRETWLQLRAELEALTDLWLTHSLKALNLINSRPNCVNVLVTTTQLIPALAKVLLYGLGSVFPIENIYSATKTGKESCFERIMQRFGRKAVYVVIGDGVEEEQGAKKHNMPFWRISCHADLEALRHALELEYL
Target sequence (Q15475 whole entry, looked up): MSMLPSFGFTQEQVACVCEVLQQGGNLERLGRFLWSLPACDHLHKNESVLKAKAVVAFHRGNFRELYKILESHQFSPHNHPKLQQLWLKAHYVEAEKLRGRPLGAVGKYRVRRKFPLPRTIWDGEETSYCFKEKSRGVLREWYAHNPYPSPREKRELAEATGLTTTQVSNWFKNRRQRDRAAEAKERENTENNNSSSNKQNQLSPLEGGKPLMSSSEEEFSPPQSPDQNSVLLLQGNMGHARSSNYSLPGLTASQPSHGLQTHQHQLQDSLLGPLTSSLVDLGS
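Homogeneous AlphaScreen proximity assay pairing GST-Six1 with His-tagged Eya2 (added as 5X mix: 250 nM and 500 nM) in 50 mM Tris pH 8.0, 300 mM NaCl, 1 mM TCEP. Glutathione donor and nickel acceptor beads; 1 h, 37 °C, dark.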
MBNL1 CUG block: MBNL1-poly(CUG) RNA binding inhibition; TR-FRET MBNL1-His/biotin-(CUG)12 binding, 665/545 ratio; Potency, µM (top dose mostly 57.5 µM), for the others: top-dose activity change, negative = inhibition, actives largely listed as inhibitors; 280,000 tested, 0.036% active; AID 2675; active = well fitted inhibition curve with a large enough effect in the signal ratio, with a control signal flat, not every such curve was filed as active; inconclusive = small, poorly fitted or top-dose-only effect, or effect the other way, or a change in a side signal; inactive = no such curve, though single readings can be large or run the other way; the % refers to the signal ratio; also: potency is read from the fitted curve at half-maximal effect; % is scaled to controls: 0 for no effect and ±100 for the full control effect
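Compounds (final 92 nM to 58 uM) are added to His-tagged MBNL1 and biotin-(CUG)12, then terbium anti-His antibody and streptavidin-XL665 (5 nM final). After 60 min at room temperature, the 665/545 nm ratio is read.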
CtBP-E1A blk: blocks the CtBP interaction with E1A | AlphaScreen GST-E1A/His-CtBP binding, 1536-well; hits give low values | activity change, % (test concentration not listed) | 340,000 tested, 0.49% active; also: % is scaled to controls: 0 for no effect and ±100 for the full control effect
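Homogeneous bead-based format: GST-tagged E1A captured on glutathione donor beads, His-tagged CtBP on nickel acceptor beads; compounds precede bead addition by 2 h at 37 °C.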
uPA surface inh: blocks generation of uPA at the cell surface; Potency, µM (doses to about 38.3 µM), for inactives: at the highest dose activity change, negative = inhibition, usual class: inhibitors; cell surface uPA generation assay, qHTS; 330,000 tested, 0.31% active; active = well fitted inhibition curve with a large enough effect; inconclusive = small, poorly fitted or top-dose-only effect; inactive = no such curve, though single readings can be large or run the other way; tested in mouse RAW 264.7 cells; also: potency is read from the fitted curve at half-maximal effect; % is scaled to controls: 0 for no effect and ±100 for the full control effect; nearly all actives have a fitted effect of over 55% in size
Mito fusion yeast: blocks mitochondrial division or promotes mitochondrial fusion; S. cerevisiae fusion-defective mutant growth rescue, CellTiterGlo 48 h; Potency, µM (highest dose often 46.1 µM), without a hit: at the highest dose growth rescue (activation), actives largely listed as activators; 320,000 tested, 0.23% active; active = well fitted activation curve with a large enough effect; inconclusive = small, poorly fitted or top-dose-only effect; inactive = no such curve, though single readings can be large or run the other way; also: potency is read from the fitted curve at half-maximal effect; % of control where 0% means no effect; nearly all actives have a fitted effect of over 45% in size
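Growth-rescue viability read-out: after 48 h at the non-permissive 37C in glycerol/ethanol YPEG, yeast mitochondrial fusion mutants are measured by CellTiterGlo luminescence; compounds (23 nl pinned per well) restoring growth score as division inhibitors or fusion activators.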
Active calls of the source: *; ? = inconclusive; / = no result given; ! = a repeat was not active; [ ] = remark or other dose. Compounds with a hit are over-represented: about 1.1% of the library has one in this group of screens. Rule as the data show it, unless noted: active = activity change below about -65%; inconclusive = mostly about -30% to -63%; inactive = weaker than that.

SMILES | Six1-Eya2 inh | MBNL1 CUG block | CtBP-E1A blk | uPA surface inh | Mito fusion yeast
COC(=O)c1c(C)[nH]c(C)c1C(=O)c1ccccc1Cc1ccccc1 | 1 | / | 5 | -4% | 2.9µM*
COc1cccc(/C=N/NC(=O)CNC(=O)CCc2ccccc2)c1O | -69* | 5% | / | ? | -1%
COCC(=O)N/N=C/c1c(C)[nH]n(-c2ccccc2)c1=O | -77* | 4% | -90* | -3% | 3%
O=C(CCc1ccccc1)Nc1ccccc1OC(=O)c1ccccc1 | -14 | / | 5 | 2% | /
O=C(Nc1nc(-c2ccco2)c(-c2ccco2)s1)c1c(F)cccc1Cl | -25 | / | / | 0% | 13µM*
Cc1ccc(NC(=O)Nc2ccc(F)c(Cl)c2)cc1 | 9 | 0% | -10 | -11% | 8%
COC(=O)[C@H](CCSC)NC(=O)Cn1cnc(C(=O)Nc2ccc(C)c(C)c2)n1 | 5 | / | -1 | 10µM* | /
COc1ccc(CNCCC(c2ccc(OC(C)C)cc2)c2ccccc2OC)cc1 (stereo not given) | -26 | -4% | -12 | ? | -30%
Cc1ccc(S(=O)(=O)N2CCCCC2)cc1C(=O)N(CCc1ccccc1)Cc1ccccc1 | -7 | / | 3 | -4% | 28%
C/C(=N\Nc1c(Cl)c(Cl)nc(C(=O)O)c1Cl)c1ccc(O)cc1 | -67* | -3% | ? | -4% | 3%
NC(=O)c1c(NC(=O)c2ccc(N3C(=O)CCC3=O)cc2)sc2c1CCCC2 | -68* | / | / | -18% | -10%
Oc1ccc(/C=N/NC(=S)NCCN2CCOCC2)c(O)c1 | -90* | / | / | 3% | 0%
COc1ccc(COc2cc(-c3cccc(OC)c3)nc3ccc(N)cc23)cc1 | -8 | 50% | / | 1.1µM* | 4%
CCOc1ccccc1/C=N/NC(=O)c1c(C)nc2ccc(Br)cn12 | -2 | -3% | -1 | -16% | -4%
O=c1c(Cl)c(Cl)cnn1-c1ccccc1 | -4 | ? | 6 | 3.5µM* | -3%
CCN(CC)CCCNc1nc2ccccc2c2[nH]c3ccc(OC)cc3c12 | ? | / | -75* | -9% | /
CN(C)C(=O)c1ccc2c(c1[N+](=O)[O-])C(=O)c1ccccc1C2=O | -21 | ? | -17 | -6% | -7%
Cc1cccc(NCc2ccc(O)c3ncccc23)c1C | -74* | 16% | -89* | -19% | -2%
Cc1c(/C=N/NC(=O)COc2ccccc2[N+](=O)[O-])c2ccccc2n1C | -17 | / | / | ? | 6%
Cc1cc(C)cc(C(O)c2ncc(-c3cccc(F)c3)[nH]2)c1 (stereo not given) | -12 | / | -13 | / | /
COc1ccc(C2=NN(C(=O)c3cccs3)C(c3ccc(OC)cc3)C2)cc1 (stereo not given) | -8 | -1% | -22 | -7% | 11µM*
COc1cc(OC)c(NC(=O)CN(C)S(=O)(=O)c2ccc(-c3ccc(=O)[nH]n3)s2)cc1Cl | -71* | ? | / | 9% | ?
COC(=O)[C@]12CCCCC=C1N(Cc1ccccc1)C(=O)[C@H](CC(=O)NCC13CC4CC(CC(C4)C1)C3)C2 | -12 | / | -7 | / | /
CN(C)c1ccc(C=c2c3ccccc3n3c2cc(-c2ccccc2)[n+]3C)cc1 | ? | / | 16 | -5% | /
CCOc1ccc(CCNC(=O)c2ccc(CS(=O)(=O)Cc3ccccc3Cl)o2)cc1OCC | / | / | / | / | -10%
SMILES | Six1-Eya2 inh | MBNL1 CUG block | CtBP-E1A blk | uPA surface inh | Mito fusion yeast
O=C(NNC(=O)c1cccs1)c1ccccn1 | -74* | / | ? | / | /
Cc1ccc(-c2nc3ncccc3o2)cc1NC(=O)c1cc2ccccc2o1 | 1 | 18% | 1 | 1% | 6%
O=[N+]([O-])c1ccc2[nH]c(O)c(N=NC(=S)Nc3cccnc3)c2c1 | -80* | ? | -88* | -4% | 2%
COc1n[nH]c(C(=O)Nc2cc(F)ccc2C)c1[N+](=O)[O-] | 4 | 30%[11.5 µM] | 5 | -1% | 7.1µM*
C=CS(=O)(=O)N(Cc1ccc(Cl)c(Cl)c1)C[C@@H](O)CO | 1 | / | 7 | 3.5µM* | /
COc1ccc(O)c(/C=N/NC(=O)c2ccc(CSc3nc(C)cc(C)n3)cc2)c1 | ? | -4% | ? | -8% | -1%
Cc1onc(-c2ccccc2)c1C(=O)N/N=C/c1ccco1 | -16 | 9% | -2 | -6% | -2%
Cc1ccc(S(=O)(=O)N2CCN(C(=O)C(O)c3ccccc3)CC2)cc1 (stereo not given) | 3 | / | 2 | / | /
